Most compounds without a hit are left out; they make up all but 1.8% or so of the library.
m5-HT2A agonist = agonists of mouse serotonin 5-HT2A receptor (HTR2A). P35363. CHO-K1 mHTR2A beta-arrestin complementation, luminescence; percent of 30 µM serotonin response. activation, % at 7.6 µM. AID 624169. 360,000 compounds, 0.66% hits;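 active = activation above a run cutoff, the mean activation of all tested compounds plus 3 SD, cut at about 14% in these data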;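 also: 0% = plate median of compound wells and 100% = 30 µM serotonin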
Target sequence (P35363 whole entry, looked up): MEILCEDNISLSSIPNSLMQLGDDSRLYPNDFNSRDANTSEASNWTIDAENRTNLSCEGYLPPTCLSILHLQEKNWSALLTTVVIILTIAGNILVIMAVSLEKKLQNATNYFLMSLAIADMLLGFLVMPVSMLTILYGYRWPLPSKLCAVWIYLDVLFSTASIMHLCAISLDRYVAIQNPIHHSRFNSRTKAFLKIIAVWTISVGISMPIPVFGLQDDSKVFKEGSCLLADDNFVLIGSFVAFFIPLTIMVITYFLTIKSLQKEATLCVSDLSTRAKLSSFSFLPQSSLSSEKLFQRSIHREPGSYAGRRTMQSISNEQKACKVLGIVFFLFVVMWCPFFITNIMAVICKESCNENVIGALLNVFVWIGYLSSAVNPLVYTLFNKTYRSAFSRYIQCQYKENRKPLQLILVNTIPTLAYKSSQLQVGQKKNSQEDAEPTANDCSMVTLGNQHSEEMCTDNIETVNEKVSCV
GC-B act = GC-B (human) receptor activation; P20594; HEK293-GC-B cells, CNP EC30, cGMP TR-FRET; 0% at EC30 CNP, 100% saturating CNP; activation, % at 10 µM; 370,000 compounds, 0.11% hits;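 active = activation at 10 µM reaching about 35% in either raw or pattern-adjusted values, limit read from the data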
bovine MsrA act = activates bovine MsrA enzyme | purified bovine MsrA, absorbance read-out | activation, % at 10.6 µM | 360,000 compounds, 0.3% hits | AID 602163; in the data active = activation above about 7.5%;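 also: 0% = vehicle and 100% = reference activator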
NPR1 activator = GC-A (human) enzyme activation; P16066; HEK293 GC-A cells, cGMP TR-FRET, EC30 ANP; 0% at EC30 ANP, 100% saturating ANP; activation, % at 10 µM; 370,000 compounds, 0.14% hits; AID 1671463; in the data active = activation above about 40%
MsrA inh = bovine MsrA inhibition. AID 651718. 360,000 compounds, 0.75% hits. inhibition, % at 15.5 µM. purified bovine MsrA, absorbance read-out; in the data active = inhibition above about 4.5%;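 also: 0% = vehicle wells with enzyme and 100% = reference inhibitor wells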
Starred values were filed as active, the others as inactive.

How did CO/N=C(\C(=O)N[C@@H]1C(=O)N2C(C(=O)O)=C(COC(N)=O)CS[C@H]12)c1ccco1 do in these assays?
m5-HT2A agonist: 15*; GC-B act: 5; bovine MsrA act: -7; NPR1 activator: 3; MsrA inh: -1

Results for CCOC(=O)C1=C(Cn2cnc3ccccc32)NC(=O)NC1c1cc(C)ccc1C (stereo not given) ?
m5-HT2A agonist: 59*; GC-B act: -14; bovine MsrA act: 1; NPR1 activator: -30; MsrA inh: -1

How did COc1ccc(NC(=O)c2cc(-c3cc(F)ccc3OC(C)C)n[nH]2)c(C)c1 do in these assays?
m5-HT2A agonist: -7; GC-B act: 61*; bovine MsrA act: 1; NPR1 activator: 56*; MsrA inh: -1

What do the screens show for `CCC(C)Nc1nc2c(c(=O)n(C)c(=O)n2C)n1Cc1ccc(Cl)cc1` (stereo not given)?
m5-HT2A agonist: 6; GC-B act: 48*; bovine MsrA act: 0; NPR1 activator: 42*; MsrA inh: -1

How did COc1ccc(/C=N/Nc2nonc2N)cc1OC do in these assays?
m5-HT2A agonist: -5; GC-B act: 1; bovine MsrA act: -2; NPR1 activator: 1; MsrA inh: 4

Results for N/C(=N\OC(=O)c1ccc(Cl)c([N+](=O)[O-])c1)c1ccccc1 ?
m5-HT2A agonist: 7; GC-B act: -4; bovine MsrA act: 3; NPR1 activator: 46*; MsrA inh: 0

How did N#C/C(=C\c1cccc(O)c1)C(=O)N1CCCCC1 do in these assays?
m5-HT2A agonist: 3; GC-B act: 3; bovine MsrA act: -3; NPR1 activator: 5; MsrA inh: 0

What do the screens show for `Cc1cc(Br)ccc1OCCCN1CCC(C(O)(c2ccccc2)c2ccccc2)CC1`?
GC-B act: 2; NPR1 activator: -7

What do the screens show for `CCC(=O)N[C@H]1C[C@@H]2O[C@@H](CO)CC[C@@H]2O[C@@H]1CCc1ccc(-c2cccc(OC)c2)cc1`?
GC-B act: 3; NPR1 activator: 4

How did CC(C)Cc1nc(N2CCN(C(=O)c3ccco3)CC2)c(C#N)c2c1CCCC2 do in these assays?
m5-HT2A agonist: -8; GC-B act: 119*; bovine MsrA act: 0; NPR1 activator: -2; MsrA inh: 0

How did Cc1cccc(Nc2nc3c(c(=O)n(C)c(=O)n3C)n2Cc2ccccc2)c1 do in these assays?
m5-HT2A agonist: 7; GC-B act: 47*; bovine MsrA act: -2; NPR1 activator: 53*; MsrA inh: 0

How did O=C1C2=C(NC(=S)NC2c2ccc(Cl)cc2)NC(c2ccc(Cl)cc2)N1c1ccc(Cl)cc1 (stereo not given) do in these assays?
m5-HT2A agonist: 11; GC-B act: -7; bovine MsrA act: -9; NPR1 activator: -1; MsrA inh: 0

What do the screens show for `CCOC(=O)CNCCC(=O)c1ccc(Br)cc1`?
m5-HT2A agonist: 2; GC-B act: -9; bovine MsrA act: -6; NPR1 activator: 49*; MsrA inh: 0

Results for C/C=C(\C)C(=O)OC1[C@H](OC(C)=O)C2(CO)C(CC1(C)C)C1=CCC3C4(C)CCC(O[C@@H]5O[C@H](C(=O)O)[C@@H](O[C@@H]6O[C@H](CO)[C@@H](O)[C@H](O)[C@H]6O)[C@H](O)[C@H]5O[C@H]5O[C@H](CO)[C@@H](O)[C@H](O)[C@H]5O)[C@](C)(CO)C4CCC3(C)[C@]1(C)C[C@H]2O (stereo not given in full) ?
m5-HT2A agonist: 15*; bovine MsrA act: -3

Results for OCCC1CN(Cc2cnn(-c3ccc(F)cc3)c2)CCN1Cc1ccsc1 (stereo not given) ?
m5-HT2A agonist: -5; GC-B act: 0; bovine MsrA act: -4; NPR1 activator: 2; MsrA inh: -1

Results for CCc1ccccc1NC(=O)CC1CS(=O)(=O)CC1CC(=O)Nc1ccccc1CC (stereo not given) ?
m5-HT2A agonist: 4; GC-B act: 4; bovine MsrA act: 2; NPR1 activator: 1; MsrA inh: 0

Results for O=C(Nc1ccc2c(c1)OCO2)OC1CCC12CCC(c1ccccc1)CC2 (stereo not given) ?
GC-B act: -8; NPR1 activator: -3

How did O=C(NCC(=O)N1CC=C(c2ccccc2)CC1)c1ccc(F)cc1 do in these assays?
m5-HT2A agonist: -4; GC-B act: 4; bovine MsrA act: -1; NPR1 activator: 3; MsrA inh: 0

How did CCCC1CCC2(CCCN2CCOC(=S)Nc2ccccc2OC)CC1 (stereo not given) do in these assays?
GC-B act: -3; NPR1 activator: -4

How did COC1=C(OC)C(=O)C(Sc2ccc3ccccc3c2)=CC1=O do in these assays?
m5-HT2A agonist: 1; GC-B act: 20; bovine MsrA act: -13; NPR1 activator: 40*; MsrA inh: -1

How did C=CCNc1nc(=S)[nH]c2cc(OC)c(OC)cc12 do in these assays?
m5-HT2A agonist: -1; GC-B act: 37*; bovine MsrA act: -4; NPR1 activator: 41*; MsrA inh: 3

What do the screens show for `Cc1cc(C)c(S(=O)(=O)N2CCCCC2)c(C)c1N(C)S(=O)(=O)c1ccccc1`?
m5-HT2A agonist: -7; GC-B act: 1; bovine MsrA act: 9.7*; NPR1 activator: 1; MsrA inh: 0

What do the screens show for `O=C(O)c1cc(NN=Nc2ccc(Br)cc2)cc([N+](=O)[O-])c1`?
m5-HT2A agonist: 0; GC-B act: -10; bovine MsrA act: -6; NPR1 activator: 43*; MsrA inh: 1

Results for COc1ccc(S[C@]2(C(=O)N(C)C)CC(=O)N[C@@H]2c2ccc(OC)cc2)cc1 ?
GC-B act: -2; NPR1 activator: -3

What do the screens show for `NC(=O)CCCn1c(C(=O)c2cc(Cl)c(N)c(Cl)c2)c2ccc([N+](=O)[O-])cc2[n+]1[O-]`?
m5-HT2A agonist: 0; GC-B act: 58*; bovine MsrA act: -2; NPR1 activator: -6; MsrA inh: 2

What do the screens show for `COc1ccccc1C(=O)NC1CCCCN(Cc2ccccc2C)C1=O` (stereo not given)?
GC-B act: -6; NPR1 activator: 4

How did O=C(COc1ccccc1)N/N=C/c1sc(=O)n(Cc2cccc(C(=O)O)c2)c1Cl do in these assays?
m5-HT2A agonist: -4; GC-B act: -3; bovine MsrA act: -3; NPR1 activator: -3; MsrA inh: 3

How did CCOC(=O)c1cc(C(=O)OCC)c(=O)[nH]c1C do in these assays?
m5-HT2A agonist: 6; GC-B act: -3; bovine MsrA act: -6; NPR1 activator: -2; MsrA inh: 1

Results for Cc1snc(S(=O)(=O)/C(C#N)=N/Nc2ccc(C(F)(F)F)cc2)c1C#N ?
m5-HT2A agonist: 5; GC-B act: -3; bovine MsrA act: 1; NPR1 activator: 4; MsrA inh: 4.6*

How did C/C(=N/Nc1ccc(C(=O)O)cc1)c1ccc(O)c(O)c1O do in these assays?
m5-HT2A agonist: 7; GC-B act: -2; bovine MsrA act: -9; NPR1 activator: -4; MsrA inh: 4.6*

How did COc1ccc(C(CNC(=O)COc2ccccc2C)N2CCCCC2)cc1 (stereo not given) do in these assays?
m5-HT2A agonist: 3; GC-B act: -9; bovine MsrA act: -10; NPR1 activator: -10; MsrA inh: 0

How did O=C(c1ccccc1)C1CCN(c2ncnc3sccc23)CC1 do in these assays?
GC-B act: -6; NPR1 activator: -1

How did CC(=NC1CCCC1)c1c(C)[nH]n(-c2nc3ccccc3s2)c1=O do in these assays?
m5-HT2A agonist: 1; GC-B act: 4; bovine MsrA act: -4; NPR1 activator: 5; MsrA inh: -1

Screens deposited in PubChem by several laboratories.
